Source: PubChem BioAssay (several laboratories)
PfHsp40 rescue: restores yeast growth despite PfHsp40 toxicity; 340,000 compounds, 0.68% hits; S. cerevisiae expressing PfHsp40, growth rescue, ATP luminescence; AID 504582; growth rescue, % at 12.5 µM; in the data active = growth rescue above about 28%, passing the limit was not always enough;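 note: yeast W303a lacking pdr1 and pdr3 grown in galactose medium; growth measured after three days at 30 °C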
TcdB GH inh: TcdB glycohydrolase inhibition | P18177 | TcdB glycohydrolase enzymatic assay, plate reader | inhibition, % at 9.99 µM | 350,000 compounds, 0.24% hits | AID 652162; in the data active = inhibition above about 10%
Sa RN4220 lethal: S. aureus RN4220 growth inhibition; OD600, 16 h; inhibition, % (no concentration beside the values); 330,000 compounds, 0.33% hits; in the data active = inhibition above about 85%;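 note: plate controls were untreated cells for no effect and reference antibiotic for full effect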
ugtP null kill: kills S. aureus RN4220 lacking UgtP; growth inhibition, % (no concentration beside the values); 330,000 compounds, 0.54% hits; S. aureus RN4220 ugtP deletion, OD600 growth, 16 h; AID 1259309; in the data active = growth inhibition above about 68%;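 note: plate controls were untreated wells for no effect and antibiotic for full effect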
PrP UTR inh: suppresses PrP 5' UTR mRNA reporter expression; 340,000 compounds, 0.35% hits; cell-based PrP 5' UTR mRNA reporter, plate reader; AID 488862; inhibition, % (test concentration not listed); in the data active = inhibition above about 52%; note: 0 = median of the neutral control wells
PrP 5UTR single: prion 5' UTR mRNA inhibition, cherry-pick retest. shares compounds with PrP UTR inh. inhibition, % at 2.5 µM. cell-based prion protein 5' UTR reporter, plate reader. 1,100 compounds, 48% hits. AID 504592; in the data active = inhibition above about 54%
* marks the source's active call; other numbers are inactive results; . = no result shown. Compounds with a hit are over-represented: about 1.2% of the library has one in this group of screens.

SMILES	PfHsp40 rescue	TcdB GH inh	Sa RN4220 lethal	ugtP null kill	PrP UTR inh	PrP 5UTR single
O=C(C[C@@H]1C=C[C@H](NC(=O)c2ccncc2)[C@@H](CO)O1)NCC1CC1	.	2	.	.	.	.
CC1OC(OC2CC(O)C3(CO)C4C(O)CC5(C)C(C6=CC(=O)OC6)CCC5(O)C4CCC3(O)C2)C(O)C(O)C1O (stereo not drawn)	-3	1	.	.	91*	93*
CC(=O)Nc1cccc(C(=O)O)n1	0	1	0	2	88*	-11
COC(=O)c1ccc(COc2ccccc2C=NNC(=O)c2cccnc2)cc1	.	.	21	14	.	.
COc1ccc(C2=Nn3c(nnc3-c3ccccc3C(F)(F)F)SC2)cc1OC1CCOC1 (stereo not drawn)	1	2	0	-4	15	.
Cc1c(C(=O)N(C)C)sc2nc(-c3ccccn3)[nH]c(=O)c12	0	.	10	-2	-19	.
CCN1CCN(Cc2ccc(NC(=O)c3ccc(C)c(NC(=O)c4cncc(-c5cccs5)c4)c3)cc2C(F)(F)F)CC1	-1	.	-6	-8	61*	86*
Cc1cc2nc(/C=C/c3cccnc3)[nH]c2cc1C	0	2	0	-2	66*	84*
COc1ccc(C(=O)NN=C2CCCC2)cc1OC	0	-6	3	0	-13	.
Cc1cc(N2CCN(C)CC2)nc2ccc(NC(=S)NCCCN3CCc4ccccc4C3)cc12	0	2	3	0	-39	.
C/C(=N\NC(=O)c1ccc(O)cc1)c1ccc(N2CCOCC2)cc1	-1	-1	.	.	-20	.
CN(C(=O)c1cc2ccccc2oc1=O)C1(C)CCS(=O)(=O)C1 (stereo not drawn)	-1	-1	3	4	81*	-4
O=C(Nc1cccc(-c2ccc(N3CCCCC3)nn2)c1)C(F)(F)F	0	2	6	3	75*	68*
O=C(CN1C(=O)c2ccccc2S1(=O)=O)c1ccc2c(c1)OCCCO2	-1	0	3	4	95*	97*
O=C(C[C@H]1C=C[C@@H](NC(=O)c2ccncc2)[C@@H](CO)O1)NCc1ccncn1	.	0	.	.	.	.
Cc1ccc(C(=O)N/N=C/c2ccc([N+](=O)[O-])s2)cc1	0	.	.	.	75*	77*
CC(C)(C)OC(=O)NCCCCCNC(=O)c1nc[nH]c1C(=O)NCc1ccc(CNC(=O)OC(C)(C)C)cc1	3	0	3	-15	-6	.
O=C(CC(Nc1ccc(Cl)cc1Cl)C(=O)O)c1ccccc1 (stereo not drawn)	2	2	5	-3	63*	16
